Rab9 promoter act: activators of Rab9 promoter | hit rate 2.8% among 320,000 | Huh7 Rab9 promoter-luciferase reporter, luminescence, 24 h | Potency, µM (highest dose often 9.22 µM), usual class: activators; also: nearly all actives have a fitted effect of over 60% in size
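Promoter activation is measured as luciferase luminescence in Huh7 cells stably transfected with a Rab9 promoter–luciferase construct, following 24 h compound exposure at 37 °C and 10 min reagent incubation at ambient temperature.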
ELG1 genotoxic: induces genotoxicity in HEK293T cells with luciferase-tagged ELG1; Potency, µM (highest dose often 46 µM), actives largely listed as activators; AID 504466; HEK293T ELG1-luciferase reporter, luminescence, 16 h; hit rate 1.3% among 330,000; also: nearly all actives have a fitted effect of over 60% in size
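ELG1-luciferase HEK293T cells, 2,000/well; compound pinned in; 16 hr, 37 °C, 5% CO2; ONE-Glo, 30 min RT; luminescence on CCD imager.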
SMN2 splice up: increases expression of the SMN2 splice variant; HEK293 SMN2-luciferase splicing reporter, luminescence, 30-36 h; Potency, µM (top dose mostly 46.1 µM), hits mostly activators; hit rate 2.8% among 210,000; AID 1458; also: nearly all actives have a fitted effect of over 55% in size
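qHTS luciferase splicing reporter: luminescence rises when SMN2 exon 7 is included in transfected HEK293 cells. Compound exposure lasted 30-36 h at 37C, with 4.5 mM final sodium butyrate as control, followed by a ONE-Glo read.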
NPC1 promoter act: NPC1 promoter activation; Potency, µM (doses to about 9.22 µM), hits mostly activators; AID 485313; Huh7 NPC1 promoter luciferase reporter, 24 h; hit rate 2.4% among 320,000; also: nearly all actives have a fitted effect of over 60% in size
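Quantitative HTS used a cell-based reporter: Huh7 cells stably bearing the NPC1 promoter upstream of luciferase were treated with compounds for 24 h, and promoter activation was read as luminescence.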
FLuc modulator: counter-screen for miR-21 project: firefly luciferase inhibitors or activators | Potency, µM (series often up to 57.5 µM), usual class: inhibitors | P08659 | AID 588342 | purified FLuc, Km substrates, luminescence inhibition | hit rate 6.9% among 360,000; also: nearly all actives have a fitted effect of over 55% in size
Target sequence (P08659 whole entry, looked up): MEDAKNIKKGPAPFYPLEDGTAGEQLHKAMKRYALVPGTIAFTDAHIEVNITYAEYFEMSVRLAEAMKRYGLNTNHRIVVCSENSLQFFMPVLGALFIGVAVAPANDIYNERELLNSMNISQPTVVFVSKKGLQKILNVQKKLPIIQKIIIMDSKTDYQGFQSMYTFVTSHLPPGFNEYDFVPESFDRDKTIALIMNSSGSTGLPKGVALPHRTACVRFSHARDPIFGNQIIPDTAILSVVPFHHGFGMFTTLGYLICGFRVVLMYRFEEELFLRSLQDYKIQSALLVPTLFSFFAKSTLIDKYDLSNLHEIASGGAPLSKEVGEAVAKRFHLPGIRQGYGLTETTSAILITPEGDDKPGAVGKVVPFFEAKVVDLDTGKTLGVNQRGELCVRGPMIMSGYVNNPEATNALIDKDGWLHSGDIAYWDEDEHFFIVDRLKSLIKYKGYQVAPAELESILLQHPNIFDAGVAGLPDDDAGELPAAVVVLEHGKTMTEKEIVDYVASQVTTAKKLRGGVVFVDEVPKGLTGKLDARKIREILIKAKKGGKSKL
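Purified P. pyralis luciferase, 10 nM final, with Km-level 10 uM D-luciferin and 10 uM ATP in 50 mM Tris acetate pH 7.5, 10 mM Mg acetate, 0.01% Tween-20, 0.05% BSA; 6-point qHTS titration about 60 µM downward; luminescence read.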
Hits are given with their value; . = inactive; ? = inconclusive; / = no result given; [ ] = another dose, or the depositor's remark. Sampled rows, rich in hits. Any-hit rate of the full collection: about 7.5%. Calls follow the shape of the dose curve; as a rule, active = well fitted curve in the direction sought with a large enough effect; inconclusive = small, poorly fitted or top-dose-only effect, or another doubt; inactive = no such curve, though single readings can be large; an effect the other way counts as inactive or inconclusive.

SMILES	Rab9 promoter act	ELG1 genotoxic	SMN2 splice up	NPC1 promoter act	FLuc modulator
CC(CNC(=O)c1cc2cc(S(=O)(=O)N3CCCCC3)ccc2n1C)c1ccccc1 (stereo not drawn)	/	/	/	/	.
COC(=O)[C@H](Cc1c[nH]c2ccccc12)NC(=O)NCc1ccc(OC)c(OC)c1	.	.	/	.	.
CCOC(=O)c1nnc(-c2ccc(C)cc2)nc1N1CCSCC1	.	.	.	.	13µM
Cc1nc2c(-c3ccc(F)cc3)cnn2c(N)c1-c1ccccc1	.	0.58µM	/	.	0.24µM
CCn1c(=O)c2cc(C(=O)NCc3ccc(F)cc3Cl)sc2c2ccccc21	/	/	.	/	.
S=C(Nc1ccccc1)Nc1nccs1	?	.	?	2.5µM	15µM
CC(C(=O)Nc1ccc(F)c(F)c1)N1CCN(C)CC1 (stereo not drawn)	.[1.84 µM]	.	/	.	.
CSc1ccccc1OCc1cc(C(=O)N(C)Cc2ccc3nsnc3c2)no1	0.71µM	3.3µM	/	0.63µM	?
COc1ccc(-c2nnc(SC(C)C(=O)Nc3cccc(Cl)c3)o2)cc1 (stereo not drawn)	4µM	21µM	16µM	?	.
O=[N+]([O-])c1ccc(Cl)c(S(=O)(=O)Nc2cccc(-c3ccc(N4CCCC4)nn3)c2)c1	.	.	/	.	15µM
CC1CC1C(=O)Nc1nc(-c2ccccc2)cs1 (stereo not drawn)	?	?	.	.	23.9µM
CCc1cccc(C)c1NC(=O)NC1COc2ccccc2C1 (stereo not drawn)	/	/	/	/	.
CCCCc1nc2cc(C(=O)N(C)C3CCOCC3)ccc2o1	2.5µM	9.2µM	/	?	13µM
O=C(CSc1nnc(NC(=O)c2c(F)cccc2F)s1)Nc1ccc(F)cc1	2.2µM	.	/	?	.
O=C(CC1C[C@H](C(=O)N2CCOCC2)[C@@]2(CCC3CCCC3)c3[nH]c4ccccc4c3CCN2C1=O)NCCCn1ccnc1 (stereo partly drawn)	/	.	/	/	/
Cc1nn(-c2ccccc2)c(C)c1/C=N/NC(=O)CSc1nnc(SCc2cccc3ccccc23)s1	.	.	.	.	?
CCCc1nc(Nc2nc3ccccc3o2)nc(C)c1C(=O)OCC	1.8µM	?	?	?	2.7µM
O=C(COc1cccc(NC(=O)c2ccccc2)c1)c1ccccc1	.	.	/	.	15µM
COc1ccc(/C=C2/C(=O)N(c3ccccc3)N=C2C)cc1Br	.	.	/	.	13µM
Cc1c(C(=O)Oc2ccc(F)cc2)sc2ncn(Cc3cccc(F)c3)c(=O)c12	.	.	?	.	.
CC(=O)c1csc(COc2ccc(Cl)cc2)n1	0.79µM	?	/	0.89µM	24µM
CCCOc1ccc(C(=O)Nc2ccc3c(c2)OCCO3)cc1	0.56µM	2.9µM	/	0.35µM	1.2µM
CCOCCCNC(=O)c1ccc(OC)cc1	.	?	28.2µM	.	.[2.3 µM]
COc1cc(C(=O)Nc2cc(-c3cn4cccnc4n3)ccc2C)cc(OC)c1OC	?	.	.	.	12µM
COCCN(Cc1nc(-c2ccc(-c3ccccc3)cc2)oc1C)C(C)C	?	0.92µM	/	.	9.5µM
SMILES	Rab9 promoter act	ELG1 genotoxic	SMN2 splice up	NPC1 promoter act	FLuc modulator
Fc1cccc(/C=N/Nc2ccccn2)c1	3.16µM	?	?	3.16µM	12µM
O=C(O)CCC(=O)NNC(=O)c1ccc(-c2ccccc2)cc1	.	.	.	.	19µM
CC(C)Oc1ccc(C(=O)N(Cc2ccco2)c2ccccn2)cc1	/	/	/	/	.
NS(=O)(=O)c1ccc(NC(=O)COC(=O)COc2ccc(Br)cc2)cc1	.	.	/	.	.
CCCOc1ccc(C(=O)NNC(=S)NC(=O)c2cc(-c3ccc(Cl)cc3)nc3ccccc23)cc1	.	.	.	.	?
CC1=NN(c2cccc(C(=O)O)c2)C(=O)/C1=C\C=C/c1ccccc1	.	.	.	.	2.4µM
Cc1c(C(=O)NCCCN2CCOCC2)oc2ccc(S(=O)(=O)N3CCOCC3)cc12	.	.	.	.	.
COc1ccccc1NC(=O)COC(=O)c1c(C)nn(-c2ccccc2)c1C	?	.	/	?	7.57µM
O=C(Nc1nnc(S(=O)(=O)N2CCOCC2)s1)c1ccccc1F	.	.	/	.	.
Oc1ccc(F)cc1-c1cc(-c2ccc3c(c2)OCCO3)n[nH]1	1.8µM	?	13µM	3.2µM	2.4µM
Cc1cc2nc(-c3ccc(SCC(=O)N4CCOCC4)nc3)[nH]c2cc1C	3.55µM	.	?	?	0.675µM
O=C(Nc1cccc(-c2cn3ccsc3n2)c1)c1ccccc1	.	.	.	.	10.7µM
O=C(c1ccc2c3n(nc2c1)-c1ccccc1CO3)N1CCOCC1	1µM	?	/	1.58µM	4.78µM
CCCN(CCC)CCCNC(=O)c1ccc2c(Cl)c3c(nc2c1)CCC3	.	.	/	.	.
Oc1cccc(NC(=S)Nc2cccnc2)c1	.	.	.	.	.
O=C(CSc1nnc(-c2cccs2)o1)OC1CCCCC1	.	.	.	.	23.9µM
O=C(CCl)Nc1ccccc1C(=O)Nc1ccc2c(c1)OCO2	0.4µM	.	/	0.71µM	.
O=[N+]([O-])c1cccc(-c2nc(-c3ccccc3)no2)c1	4µM	?	/	6.3µM	1.3µM
Oc1ccccc1OCc1nc2ccccc2s1	.	8.2µM	32µM	.	5.4µM
Cc1ccc(-n2cccc2/C=C2/C(=N)N3C(=NC2=O)SN=C3S(C)(=O)=O)cc1Cl	.	.	.	.	.
CC(=C\c1ccccc1)/C=C1/SC(=S)N(C(C(=O)O)C(C)C)C1=O (stereo not drawn)	.	.	.	.	27µM
COc1ccccc1NC(=O)Nc1nnc(C(C)c2ccccc2)s1 (stereo not drawn)	.	.	/	.	.
COC(=O)c1sc2nc(-c3ccco3)ccc2c1N	1.1µM	?	6.3µM	1.4µM	0.38µM
COCCNC(=O)COCc1cc(-c2ccc3c(c2)OCO3)on1	.	.	/	.	?
On1nnc2c3ccccc3c3ccccc3c21	.	.	/	.	?
SMILES	Rab9 promoter act	ELG1 genotoxic	SMN2 splice up	NPC1 promoter act	FLuc modulator
COc1ccc(-c2cn3cc(Br)cnc3n2)cc1	?	21µM	10µM	.	?
C=C(C)C(=O)/C=C/CCC/C=C/C(=O)OCC	/	/	.	/	/
O=C1NN(c2ccccc2)C(=O)/C1=C\c1ccc2c(c1)OCO2	.	.	/	.	5.4µM
O=C(NCc1ccccc1Cl)c1ccc2ccccc2n1	?	?	/	?	15µM
COc1ccccc1C(=O)Nc1nnc(SCC(=O)NC2CCCC2)s1	/	2.31µM	/	0.631µM	4.78µM
CCNC(=S)NNC(=O)c1cc(-c2ccc(OCC)cc2)nc2ccccc12	?	.	.	?	0.0239µM
Cc1ccccc1OCC(=O)OCC(=O)c1ccc(OCc2ccccc2)cc1	?	?	14µM	?	.
CCOc1cc(/C=C2/C(=O)NN(c3cccc(Cl)c3)C2=O)ccc1O	.	.	/	.	23.9µM
Cc1ccc(NC(=O)c2ccc(NS(=O)(=O)c3ccc4[nH]c(=O)[nH]c4c3)cc2)nc1	.	.	/	.	?
O=C(Cc1ccsc1)NCC(=O)Nc1ccccc1Br	/	.	/	/	/
O=C(Nc1nc2c(Cl)cccc2s1)c1ccc(Br)o1	.	.	/	.	?
O=C(Nc1ccc(N2CCOCC2)c([N+](=O)[O-])c1)c1ccco1	?	.	13µM	.	17µM
